A selection: hits, their analogues and other compounds. The true share with any hit is near 2.3%.
MCL1 BIM primary – inhibitors of MCL1 binding to BIM-BH3, primary screen, biochemical, fluorescence polarization. Induced myeloid leukemia cell differentiation protein Mcl-1 (Homo sapiens), Q07820. GST-MCL1 / FITC-Bim-BH3 fluorescence polarization. inhibition, % at 10.9 µM. 0.68% of 320,000 active. AID 2057, 2009;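 active means inhibition above the mean inhibition of all tested compounds plus 3 SD, set per campaign, cut at about 40% in these data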;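 further: 0% = DMSO wells and 100% = unlabeled Bim-BH3 peptide control; higher means more loss of mP so more displacement of Bim peptide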
Target sequence (Q07820 whole entry, looked up): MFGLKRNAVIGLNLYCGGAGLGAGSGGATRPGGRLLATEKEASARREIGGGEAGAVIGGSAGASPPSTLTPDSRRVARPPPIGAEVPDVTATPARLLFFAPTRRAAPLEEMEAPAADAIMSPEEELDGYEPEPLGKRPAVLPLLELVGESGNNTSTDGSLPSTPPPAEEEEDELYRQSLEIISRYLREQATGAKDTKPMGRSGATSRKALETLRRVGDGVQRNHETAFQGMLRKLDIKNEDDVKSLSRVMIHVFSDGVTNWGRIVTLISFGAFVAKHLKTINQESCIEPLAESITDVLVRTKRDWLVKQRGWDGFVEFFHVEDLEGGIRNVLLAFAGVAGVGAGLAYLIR
Bcl-xL primary – inhibitors of human Bcl-xL, primary screen, biochemical, fluorescence polarization, HTS | Bcl-2-like protein 1 (Homo sapiens), Q07817 | GST-Bcl-xL / FITC-Bim BH3 peptide fluorescence polarization | inhibition, % at 10.9 µM | 0.7% of 320,000 active;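 active means inhibition above the mean of all tested compounds plus 3 SD, cutoff set per campaign, cut at about 30% in these data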;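 further: 0% = DMSO wells and 100% = unlabeled Bim-BH3 peptide competitor; inhibitors lower millipolarization by displacing the labeled peptide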
Target sequence (Q07817 whole entry, looked up): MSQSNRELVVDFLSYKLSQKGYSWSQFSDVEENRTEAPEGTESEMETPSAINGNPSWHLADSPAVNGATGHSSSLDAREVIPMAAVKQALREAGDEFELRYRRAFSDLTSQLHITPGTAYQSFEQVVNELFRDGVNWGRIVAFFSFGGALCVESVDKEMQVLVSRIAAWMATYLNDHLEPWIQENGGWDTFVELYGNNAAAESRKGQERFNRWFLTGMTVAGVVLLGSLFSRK
Mcl-1 Bim block – inhibitors of Bim peptide binding to Mcl-1, primary screen, biochemical, bead-based flow cytometry, multiplex; inhibition, % at 10 µM; AID 1009, 2008; 0.1% of 190,000 active; Induced myeloid leukemia cell differentiation protein Mcl-1 (Homo sapiens), Q07820; Bim peptide-Mcl-1 binding; in the data active means inhibition above about 40%;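 further: 0% = no compound tracer wells and 100% = peptide blocker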
GLD-1 RNA inh – GLD-1/TGE RNA complex disruptors, primary screen, biochemical, fluorescence polarization; Female germline-specific tumor suppressor gld-1 (Caenorhabditis elegans), Q17339; purified GLD-1 + fluorescein TGE RNA; inhibition, % at 5.96 µM; 0.44% of 320,000 active;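 active means percent inhibition above a per-plate cutoff, the plate mean of test compounds plus 3 SD, cut at about 30% in these data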;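 further: 0% = DMSO wells with GLD-1 and probe and 100% = wells lacking GLD-1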
Mcl1-Bid inh – Mcl-1/Bid binding inhibitors, primary screen, biochemical, TR-FRET, 1536-well. Induced myeloid leukemia cell differentiation protein Mcl-1 (Homo sapiens), Q07820. TR-FRET Mcl-1/Bid-Dy647 peptide binding. inhibition, % at 21.7 µM. 0.97% of 220,000 active. AID 1021, 2008;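 active means compounds that cut the binding signal by more than half at the single screening dose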;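 further: His-tagged Mcl-1 with europium anti-His antibody binding Bid BH3 peptide; 0% = Mcl-1 plus peptide wells and 100% = peptide-only wells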
Mcl1-Noxa inh – Mcl-1/Noxa binding inhibitors, primary screen, biochemical, TR-FRET, 1536-well; Induced myeloid leukemia cell differentiation protein Mcl-1 (Homo sapiens), Q07820; TR-FRET Mcl-1/Noxa peptide binding, 2 h; AID 1022, 2008; 1.5% of 220,000 active; inhibition, % at 21.7 µM;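 active means compounds that cut the protein-peptide binding signal by more than 50% relative to plate controls in a single-dose test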;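 further: His-tagged Mcl-1 with rhodamine Noxa BH3 peptide and terbium anti-His antibody; 0% = Mcl-1 plus Noxa peptide wells and 100% = peptide-only wells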
Bcl-xL conf – Bcl-xL inhibitors blocking Bim BH3 binding, confirmation, counter-screen for MCL1 inhibitor project, biochemical, fluorescence polarization; shares compounds with MCL1 BIM primary; GST-Bcl-xL / FITC-Bim BH3 peptide FP binding; inhibition, % at 10.9 µM; 54% of 1,700 active; AID 2166, 2009;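 active means inhibition above a cutoff equal to the mean inhibition of all tested compounds plus 3 SD, cut at about 30% in these data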;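 further: 0% = DMSO wells and 100% = unlabeled Bim BH3 control peptide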
MCL1 inh confirm – inhibitors of MCL1 binding to BIM-BH3, confirmation, biochemical, fluorescence polarization, triplicate; shares compounds with MCL1 BIM primary; 61% of 1,700 active; inhibition, % at 10.9 µM; GST-MCL1 / FITC-Bim-BH3 fluorescence polarization;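 active means inhibition above the average of all tested compounds plus 3 SD, cut at about 40% in these data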;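 further: 0% = DMSO wells and 100% = unlabeled Bim-BH3 control peptide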
An asterisk follows results filed as active; / = not tested or not shown; + = active, no number.

SMILES	MCL1 BIM primary	Bcl-xL primary	Mcl-1 Bim block	GLD-1 RNA inh	Mcl1-Bid inh	Mcl1-Noxa inh	Bcl-xL conf	MCL1 inh confirm
Fc1ccc(C2=CC(c3ccco3)n3ncnc3N2)cc1 (configuration not stated)	181*	152*	-4	96*	-77	11	11	22
N#Cc1ncc(Cl)c2ccccc12	2	2	/	2	7	-12	/	/
COc1ccc(NS(=O)(=O)c2cccs2)cn1	9	10	-2	3	-16	-12	/	/
CC(=O)c1cccc(NC(=O)Nc2cccs2)c1	5	5	-5	8	-21	3	/	/
Nc1cccc(N2C(=O)c3cccc4c(N)ccc(c34)C2=O)c1	+	+	/	195*	/	/	+	+
Cc1oc2cc(O)ccc2c(=O)c1-c1nncn1-c1ccccc1	109*	113*	0	113*	-30	39	119*	139*
O=C(Nc1cccc(F)c1)C1CCCN(C(=O)c2ccc(Cl)cc2)C1 (configuration not stated)	-4	-3	/	1	/	/	/	/
CCN(CC)C(=O)c1sc2nc(N3CCOCC3)c3c(c2c1N)CCCC3	11	5	-1	3	-25	59*	/	/
CCN(CC)c1ccc(/C=N/NC(=O)Nc2ccccc2)cc1	2	7	-1	1	-34	29	/	/
Cn1c(=O)c(N)c2c3c(c(Br)ccc31)C(=O)c1ccccc1-2	+	+	/	+	12	-5	+	+
Cc1ccc(N=Nc2c(O)n(CN3CCOCC3)c3ccccc23)cc1	78*	96*	-2	89*	-28	-3	-22	-36
CCOc1ccc(C(=O)Nc2ccccc2N2CCN(C(=O)c3ccccc3)CC2)cc1[N+](=O)[O-]	2	0	/	5	/	/	/	/
Cc1ccc(-c2ccc(/C=C(\C#N)C(=O)Nc3cc(C)nn3-c3ccccc3)o2)cc1	+	123*	-3	120*	64*	/	+	+
C=CCN1C=CC(=O)CC1	131*	164*	/	87*	-95	-8	5	-2
Cc1cc(NC(=O)COC(=O)C2CC2)ccc1Br	0	-5	/	-5	/	/	/	/
O=C1c2ccccc2-c2onc3ccc(NCCCn4ccnc4)c1c23	+	+	63*	198*	60*	-281	181*	200*
Nc1nc(=S)c2ncn([C@@H]3O[C@H](CO)[C@@H](O)[C@H]3O)c2[nH]1	5	7	/	4	/	/	/	/
Cc1cc(C(N)=O)c2ccccc2n1	1	2	0	1	-24	14	/	/
COc1ccc(-c2onc3ccc(Br)cc23)cc1	132*	113*	-1	97*	-20	10	111*	134*
O=C(NCc1nnc(SCC(=O)N2CCCC2)o1)c1c(F)cccc1Cl	9	3	-4	4	-6	-3	/	/
O=C(Cc1ccccc1F)Nc1cc(S(=O)(=O)N2CCOCC2)ccc1N1CCCC1	/	/	/	-1	/	/	/	/
CCOc1ccc(S(=O)(=O)N(CC)CC)cc1NC(=O)c1ccc(N2CCCC2=O)cc1	13	5	/	1	/	/	/	/
COC(=O)C1=CO[C@@H](C)[C@H]2CN3CCc4c([nH]c5ccccc45)[C@@H]3C[C@H]12	-10	2	/	8	/	/	/	/
O=C(CSc1ccc(-c2ccco2)nn1)c1cccc([N+](=O)[O-])c1	66*	25	-1	1	-45	33	/	/
CCN(C(=O)CSc1nc2nc(C)cc(C)n2n1)C1CCS(=O)(=O)C1 (configuration not stated)	-2	3	0	-1	2	5	/	/
SMILES	MCL1 BIM primary	Bcl-xL primary	Mcl-1 Bim block	GLD-1 RNA inh	Mcl1-Bid inh	Mcl1-Noxa inh	Bcl-xL conf	MCL1 inh confirm
O=C1NCC(COCc2ccccc2)O1 (configuration not stated)	54*	26	1	12	-6	7	10	12
Cc1ccc(S(=O)(=O)N(C)CC(=O)NCCCn2ccnc2)cc1	4	4	/	-1	/	/	/	/
Cc1ccc(C(=O)O)cc1-c1ccc(/C=C2/NC(=O)N(c3ccccc3)C2=O)o1	52*	21	3	-1	27	70*	36*	63*
Cc1cccc(NC(=O)c2cc(S(=O)(=O)N(C)c3ccc(F)cc3)ccc2Cl)n1	5	4	/	0	/	/	/	/
O=C(O)CC12CC3CC(C1)CC(n1ncc(NCc4ccc(F)cc4Cl)c(Cl)c1=O)(C3)C2	-3	1	2	3	-12	-5	/	/
COc1ccc(CNC(=O)Cc2csc(Nc3nc(=S)[nH]c4ccccc34)n2)cc1	3	4	0	-4	34	-3	/	/
Cn1c(=O)c(NCCc2ccccc2)c2c3c(cccc31)C(=O)c1ccccc1-2	+	+	2	+	-4	-272	+	+
CCn1c(SCC(=O)c2ccc(O)c(O)c2)nnc1-c1ccccc1	13	1	-4	9	6	13	/	/
Cc1cc(Cl)ccc1NC(=S)NCc1ccc(F)cc1	2	1	/	1	/	/	/	/
CS/C(Nc1cc(Cl)ccc1Cl)=C(/C#N)C(=O)c1ccco1	54*	8	/	1	7	45	13	25
CC(=O)c1cc(-c2ccccc2)n(CC(=O)N2CCC(C)CC2)c1C	11	10	-1	-3	-32	-2	/	/
COc1ccc(S(=O)(=O)N(C(=O)c2ccco2)c2cc3sc(=O)oc3c3ccccc23)cc1	45*	17	-1	5	-30	19	1	-4
O=C(O)c1cccc(S(=O)(=O)Nc2cccc(S(=O)(=O)N3CCCCCC3)c2)c1	-2	6	-6	3	1	15	/	/
N[C@@H](Cc1ccccc1)C(=O)N1CCC(C(=O)NCC(=O)NCC(=O)O)CC1	3	4	/	-9	/	/	/	/
